Bioassay records from PubChem BioAssay.
Hits are enriched below; roughly 17% of the tested compounds scored in any of these assays.
TDP1 inh – TDP1 (human) enzyme inhibition | recombinant TDP1, AlphaScreen DNA substrate cleavage | 0.28% of 350,000 active | Potency, µM (top dose mostly 130 µM), actives largely listed as inhibitors | Q9NUW8 | AID 485290; note: nearly all actives have a fitted effect of over 40% in size
Target sequence (Q9NUW8 whole entry, looked up): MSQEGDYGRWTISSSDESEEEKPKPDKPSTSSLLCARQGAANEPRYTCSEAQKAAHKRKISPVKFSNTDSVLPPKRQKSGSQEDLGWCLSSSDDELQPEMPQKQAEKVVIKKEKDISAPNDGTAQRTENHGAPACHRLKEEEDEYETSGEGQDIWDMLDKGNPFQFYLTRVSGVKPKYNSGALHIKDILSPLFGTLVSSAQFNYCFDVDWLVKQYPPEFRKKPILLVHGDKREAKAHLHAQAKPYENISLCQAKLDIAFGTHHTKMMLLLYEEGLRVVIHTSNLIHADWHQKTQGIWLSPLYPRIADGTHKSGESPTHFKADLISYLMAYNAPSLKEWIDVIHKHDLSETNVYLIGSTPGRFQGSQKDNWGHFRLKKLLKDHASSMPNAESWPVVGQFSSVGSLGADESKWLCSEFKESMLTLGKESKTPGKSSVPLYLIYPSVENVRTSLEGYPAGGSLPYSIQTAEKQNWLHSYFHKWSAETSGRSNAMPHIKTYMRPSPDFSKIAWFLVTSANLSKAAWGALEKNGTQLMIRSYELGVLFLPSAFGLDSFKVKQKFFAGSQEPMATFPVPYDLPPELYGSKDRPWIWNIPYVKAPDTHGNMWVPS
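Steps: enzyme plus compound, 15 min RT; add biotin/phosphotyrosine-FITC oligonucleotide (15 nM final), react 5 min; add donor/acceptor beads (10 ug/ml final), 10 min; read AlphaScreen. Tdp1 at 1 nM final.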
DT40 TDP1 CPT – DT40-hTDP1 cell growth loss with CPT; chicken DT40 Tdp1-/-;hTDP1 cells + 20 nM CPT, ATP luminescence, 48 h; Potency, µM (titrated, usually from 46.2 µM), usual class: inhibitors; 12% of 420,000 active; AID 686979; note: nearly all actives have a fitted effect of over 55% in size
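Chicken DT40 Tdp1-/- cells complemented with human TDP1, 400 cells/well, exposed to compounds plus 20 nM camptothecin for at least 48 h at 37 C; viability read as ATP content by CellTiter-Glo luminescence.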
ClpP mod – qHTS Assay for Activators of ClpP | 1.9% of 340,000 active | AID 651965, 2013 | Potency, µM (highest dose often 57.5 µM) | purified B. subtilis ClpP, FRET peptide cleavage, 20 min | ATP-dependent Clp protease proteolytic subunit (Bacillus subtilis (strain 168)), P80244; active = well fitted falling curve with a large enough effect; inconclusive = small, poorly fitted or top-dose-only effect; inactive = no such curve, though single readings can be large or run the other way; note: the source files actives as falling curves though it sought activators and does not explain the sign; nearly all actives have a fitted effect of over 65% in size
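Purified B. subtilis ClpP, 10 microg/mL final in Tris/HCl pH8 with KCl, BSA, glycerol and Tween-20, cleaved an Abz/nitrotyrosine-quenched decapeptide. Fluorescence (ex 320, em 430) was read at 0 and 20 min at room temperature. Delta was normalized to 5.8 microM ADEP and DMSO/no-enzyme controls.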
TDP1 cell noCPT – qHTS for Inhibitors of human tyrosyl-DNA phosphodiesterase 1 (TDP1): qHTS in cells in absence of CPT. DT40 Tdp1-/- hTDP1 cells, no CPT, ATP luminescence, 48 h. Potency, µM (series often up to 46.2 µM), most hits filed as inhibitors. 15% of 420,000 active; note: nearly all actives have a fitted effect of over 55% in size
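Cells were dispensed at 400 per well, compounds added by pin tool, plates incubated ≥48 hr at 37 °C, then CellTiter-Glo added for 30 min at room temperature before luminescence reading. Line: DT40 Tdp1-/- complemented with hTDP1; camptothecin omitted.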
Each line names hits and unclear results; the compound was inactive in the other large screens. Unless noted, calls come from the whole dose curve; as a rule, active = well fitted curve in the direction sought with a large enough effect; inconclusive = small, poorly fitted or top-dose-only effect, or another doubt; inactive = no such curve, though single readings can be large; an effect the other way counts as inactive or inconclusive.

CCC1CN(C(=O)NCc2cccc(OC)c2)c2ccccc2O1 (centres undefined)	DT40 TDP1 CPT inconclusive, TDP1 cell noCPT 15µM
COCCn1c(=O)c(-c2cccs2)nc2cnc(N3CCOCC3)nc21	none (no result: TDP1 inh, ClpP mod)
CC(C)(C)OC(=O)C[C@H]1C/C=C\C[C@H](CC(=O)N(CCO)Cc2ccccc2)C(=O)N[C@H](C(C)(C)C)COC1=O	DT40 TDP1 CPT 29µM, TDP1 cell noCPT 21µM
COc1cc(/C=C/c2cc(C(F)(F)F)[nH]c(=O)n2)cc(OC)c1OC	DT40 TDP1 CPT inconclusive, TDP1 cell noCPT inconclusive (no result: ClpP mod)
Cc1ccc(C)c(NC(=O)Cn2c(-c3nonc3N)nc3ccccc32)c1	none (no result: TDP1 inh)
CCOC(=O)c1ccc2nc(C(F)(F)F)[nH]c(=O)c2c1	DT40 TDP1 CPT 16µM, ClpP mod 4µM, TDP1 cell noCPT 7.3µM
COc1cccc(OC)c1C1=CC(=O)C[C@H](c2ccc3c(c2)OCO3)C1	DT40 TDP1 CPT inconclusive
COc1cc2c(oc(=O)c3cc(C)cc(OC)c32)c2c(C3OC(C)C(O)C(C)(O)C3O)ccc(O)c12 (centres undefined)	DT40 TDP1 CPT 1.5µM, TDP1 cell noCPT 1.5µM (no result: TDP1 inh)
COc1ncccc1-c1cc2nc(NCCCN(C)C)n(C)c(=O)c2s1	DT40 TDP1 CPT 8.2µM, TDP1 cell noCPT 8.2µM (no result: TDP1 inh)
Cc1ccc(/C=C2/Sc3ccc(C(=O)N4CCN(C)CC4)cc3NC2=O)cc1	DT40 TDP1 CPT 23µM, TDP1 cell noCPT inconclusive
CC#CC(=O)Nc1cc2c(Nc3ccc(F)c(Cl)c3)ncnc2cn1	none (no result: DT40 TDP1 CPT, ClpP mod, TDP1 cell noCPT)
C#CCOCCOCCOCCNc1nc(N2CCN(C(=O)[C@H](CCCCN)n3cc(CN)nn3)CC2)nc(N2CCN(C(=O)[C@H](CCC(=O)O)n3cc([C@@H](N)CCSC)nn3)CC2)n1	TDP1 cell noCPT inconclusive
CCOc1ccc(C(=S)NC2CCCCC2)cc1OCC	DT40 TDP1 CPT inconclusive, TDP1 cell noCPT 4.6µM (no result: ClpP mod)
COc1ccc(OC)c(N(CC(=O)N2CCN(c3cc(Cl)ccc3C)CC2)S(C)(=O)=O)c1	DT40 TDP1 CPT 14.6µM, TDP1 cell noCPT inconclusive
CC(C)(C)S(=O)N1Cc2cc(C(=O)NCC(F)(F)F)nc(-c3cccc(-c4cccc(F)c4)c3)c2[C@H]1CCO (some centres undefined)	DT40 TDP1 CPT inconclusive, TDP1 cell noCPT 21µM (no result: TDP1 inh)
CCOc1ccc(S(=O)(=O)N2CCN(C(=O)CCOc3ccccc3C)CC2)cc1	DT40 TDP1 CPT inconclusive, TDP1 cell noCPT 18.4µM
Cc1cc(NC(=O)CS(=O)c2cn(Cc3cccc(Cl)c3)c3ccccc23)no1 (centres undefined)	DT40 TDP1 CPT 20.6µM, TDP1 cell noCPT 16.4µM (no result: TDP1 inh)
COc1ccc(-c2cn[nH]c2-c2ccc(OCc3ccccc3)cc2O)cc1OC	DT40 TDP1 CPT 16µM, TDP1 cell noCPT 18µM (no result: TDP1 inh, ClpP mod)
CCC(C)C(CO)NCCCn1ccc(NC(=O)OCc2ccccc2)nc1=O (centres undefined)	none (no result: TDP1 inh)
COc1cc(C(CCN2CCN(c3ccccc3)CC2)c2c(OC)cc(OC)c3c(C)cc(=O)oc23)cc(OC)c1OC (centres undefined)	DT40 TDP1 CPT 16.4µM, TDP1 cell noCPT 16.4µM
COc1ccc(C)c2sc(N(Cc3cccnc3)C(C)=O)nc12	DT40 TDP1 CPT inconclusive
Cc1ccc(-c2ccc(=O)n(Cc3cc(C)ccc3C)n2)cc1	DT40 TDP1 CPT inconclusive, TDP1 cell noCPT 21µM
CC(C)[C@H]1COCCS(=O)(=O)N1Cc1ccccc1F	TDP1 cell noCPT inconclusive (no result: TDP1 inh)
Nc1cc(=O)[nH]c(SCCSc2ccccc2)n1	DT40 TDP1 CPT inconclusive, TDP1 cell noCPT inconclusive (no result: TDP1 inh)
CCOC(=O)[C@@H]1[C@H]2COc3ccccc3[C@@H]2N2C(=O)N(c3ccc(OC)cc3)C(=O)[C@]12C	none (no result: TDP1 inh)
COc1cccc(-c2cccc(-c3nc(C(=O)NCCCN4CCOCC4)cc4c3[C@H](CCO)N(S(=O)C(C)(C)C)C4)c2)c1 (some centres undefined)	DT40 TDP1 CPT inconclusive, TDP1 cell noCPT 18µM (no result: TDP1 inh)
COC(=O)C1=Cc2cc(OC)cc([N+](=O)[O-])c2OC1N1CCOCC1 (centres undefined)	DT40 TDP1 CPT inconclusive, TDP1 cell noCPT 26µM (no result: TDP1 inh)
CCOc1ccccc1C=NNc1ccc([N+](=O)[O-])cn1	none (no result: TDP1 inh)
O=C(NC1CC1)C1Nc2ccc(OC(F)(F)F)cc2C2C=CCC12 (centres undefined)	DT40 TDP1 CPT inconclusive, TDP1 cell noCPT 13µM (no result: TDP1 inh)
Cc1ccc(CN(Cc2ccco2)c2cnc(S(C)(=O)=O)nc2C(=O)Nc2ccccc2Br)o1	DT40 TDP1 CPT 9.2µM, TDP1 cell noCPT 8.2µM
CC(=O)OC[C@@H]1O[C@@H](O/N=C2/C[C@@H](O)[C@@H](O)[C@@H]3[C@@H]4C(=O)N(c5cccc(Oc6ccccc6)c5)C(=O)[C@H]4CC[C@@H]23)[C@H](OC(C)=O)[C@H](OC(C)=O)[C@@H]1OC(C)=O	none (no result: DT40 TDP1 CPT, ClpP mod, TDP1 cell noCPT)
COCCN(CCOC)c1nc(C)nc2c1nc(-c1ccccc1)n2CCCN1CCCCC1C (centres undefined)	none (no result: DT40 TDP1 CPT, ClpP mod, TDP1 cell noCPT)
Cc1ccc2nc(-c3ccc(NC(=O)C(C)N4C(=O)c5ccccc5C4=O)cc3)sc2c1 (centres undefined)	ClpP mod 25.1µM
COc1ccc(S(=O)(=O)Nc2cc(-c3cn4ccc(C)cc4n3)ccc2C)cc1OC	DT40 TDP1 CPT 16µM, TDP1 cell noCPT 16µM
COc1cccc(C(=O)N(Cc2cccnc2)c2nc3c(OC)ccc(C)c3s2)c1OC	DT40 TDP1 CPT inconclusive, TDP1 cell noCPT 23µM
O=C(CN1C(=O)C(=O)c2ccccc21)NC1CCCCC1	DT40 TDP1 CPT 25.9µM, TDP1 cell noCPT 23.1µM
CC1CCC(NC(=O)c2cc(Cl)nc3ccccc23)CC1 (centres undefined)	none
COc1ccc(C)cc1Nc1n[n+](-c2ccccc2)c(-c2ccc(N(C)C)cc2)s1	DT40 TDP1 CPT 10µM, TDP1 cell noCPT 21µM (no result: TDP1 inh)
CCOC(=O)c1c(NC(=O)Nc2ccc(F)cc2)sc(C(=O)N(C)C)c1C	DT40 TDP1 CPT inconclusive, TDP1 cell noCPT inconclusive
CC(=O)Nc1cccc(NC(=O)Cc2csc(COc3cccc(C)c3)n2)c1	DT40 TDP1 CPT 15µM, TDP1 cell noCPT 21µM
CN(C)S(=O)(=O)c1ccc(C(=O)N2CCC(c3nc4ccccc4o3)CC2)cc1	TDP1 cell noCPT inconclusive
CCOC1=C2[C@@H](CN(S(=O)(=O)c3ccc(C)cc3)[C@H]2c2cccs2)[C@H]2C(=O)N(c3ccccc3)C(=O)[C@H]2C1	TDP1 cell noCPT inconclusive (no result: TDP1 inh)
Cc1ccc(S(=O)(=O)N/N=C/c2ccc(OS(=O)(=O)c3ccc(C)c([N+](=O)[O-])c3)cc2)cc1	DT40 TDP1 CPT inconclusive, TDP1 cell noCPT inconclusive
COc1ccccc1OCC(=O)N/N=C(\C)c1ccc2ccccc2c1	DT40 TDP1 CPT inconclusive, TDP1 cell noCPT inconclusive (no result: TDP1 inh)
Cc1cc(F)cc(-c2cc(C(=O)NCc3ccco3)[nH]n2)c1	none (no result: TDP1 inh)
O=C(COC(=O)c1cccc(C(=O)OCC(=O)c2ccc(Br)cc2)n1)c1ccc(Br)cc1	DT40 TDP1 CPT 16.4µM, TDP1 cell noCPT inconclusive
CCSc1ncc(Cl)c(C(=O)Nc2ccc(S(=O)(=O)N3CCCCC3)cc2)n1	DT40 TDP1 CPT 21µM, TDP1 cell noCPT 12µM
CCOC(=O)C(C(=O)OCC)C1OC(=O)c2cc3c(cc21)C(=O)OC3C(C(=O)OCC)C(=O)OCC (centres undefined)	DT40 TDP1 CPT inconclusive (no result: ClpP mod)
CC1CN(CC(=O)Nc2cccc(C(=O)Nc3cccc(C(F)(F)F)c3)c2)CC(C)O1 (centres undefined)	DT40 TDP1 CPT 23µM, TDP1 cell noCPT 23µM
O=C(NCc1ccc(Cl)cc1)C1CCCN(c2ncnc3c2nc2n3CCCCC2)C1 (centres undefined)	DT40 TDP1 CPT inconclusive, TDP1 cell noCPT inconclusive
COc1ccc(-c2noc(-c3ccc(NCc4cccnc4)c([N+](=O)[O-])c3)n2)cc1	DT40 TDP1 CPT inconclusive
O=C(CN1C(=O)c2cccnc2Oc2ccc(Cl)cc21)NCCCc1ccccc1	DT40 TDP1 CPT 23µM, TDP1 cell noCPT inconclusive
CCN(CCCNc1cc2c(c(N)c1S(=O)(=O)O)C(=O)c1ccccc1C2=O)c1ccccc1	DT40 TDP1 CPT inconclusive, TDP1 cell noCPT 18µM (no result: TDP1 inh)
Cc1ccc2[nH]c(=O)c3cc(C(=O)NCc4cccc(Cl)c4)sc3c2c1	DT40 TDP1 CPT inconclusive, ClpP mod inconclusive, TDP1 cell noCPT inconclusive
